# Assay results reported in article PMC7862700, “An all-to-all approach to the identification of sequence-specific readers for epigenetic DNA modifications on cytosine”.
# What was measured:
# Experiment in all cases: DAPPL (digital affinity profiling via proximity ligation, sequencing); 10 mM Tris-HCl pH 7.5, 50 mM NaCl, 1 mM DTT, 4% glycerol, room temperature, 30 min; GST-TFs on glutathione beads, 16-mer random dsDNA library, 0.1% formaldehyde crosslink after washing; high values mean tight binding
# [1] = target: T1, FLI1 (Homo sapiens, UniProt Q01543 1-452); conditions: protein: recombinant; tags: N-terminal GST; dsDNA, one strand shown
# T1 sequence: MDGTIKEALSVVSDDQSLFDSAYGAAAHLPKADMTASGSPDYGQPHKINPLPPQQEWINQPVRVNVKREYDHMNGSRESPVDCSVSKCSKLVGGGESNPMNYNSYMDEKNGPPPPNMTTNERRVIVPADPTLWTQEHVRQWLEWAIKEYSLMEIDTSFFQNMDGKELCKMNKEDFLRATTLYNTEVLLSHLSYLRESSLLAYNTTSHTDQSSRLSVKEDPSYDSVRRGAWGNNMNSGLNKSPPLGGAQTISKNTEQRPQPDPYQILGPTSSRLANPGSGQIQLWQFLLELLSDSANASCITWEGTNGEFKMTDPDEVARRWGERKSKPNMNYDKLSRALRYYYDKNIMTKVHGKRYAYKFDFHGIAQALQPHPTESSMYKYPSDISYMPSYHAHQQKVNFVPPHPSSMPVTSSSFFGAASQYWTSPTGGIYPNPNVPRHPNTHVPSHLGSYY
# Method in brief: (§1)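 Beads coated with glutathione captured GST-fused human transcription factors that had been expressed in yeast, and the factors were then given DNA barcodes and pooled with a tag-only sample. The pools were incubated with 200 nmole of a random double-stranded 16-mer DNA library in Tris/NaCl/DTT/glycerol buffer for 30 min at room temperature, washed, crosslinked with 0.1% formaldehyde and proximity-ligated with BsaI/T4 ligase at 37 °C for 1 h. PCR amplification and Illumina NextSeq500 sequencing came last. Binding signal is each hexamer's read frequency for a factor divided by its frequency for the tag-only sample.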
# [2] = target: T2, ELK1 (Homo sapiens, UniProt P19419 1-428); conditions: protein: recombinant; tags: N-terminal GST; dsDNA, one strand shown
# T2 sequence: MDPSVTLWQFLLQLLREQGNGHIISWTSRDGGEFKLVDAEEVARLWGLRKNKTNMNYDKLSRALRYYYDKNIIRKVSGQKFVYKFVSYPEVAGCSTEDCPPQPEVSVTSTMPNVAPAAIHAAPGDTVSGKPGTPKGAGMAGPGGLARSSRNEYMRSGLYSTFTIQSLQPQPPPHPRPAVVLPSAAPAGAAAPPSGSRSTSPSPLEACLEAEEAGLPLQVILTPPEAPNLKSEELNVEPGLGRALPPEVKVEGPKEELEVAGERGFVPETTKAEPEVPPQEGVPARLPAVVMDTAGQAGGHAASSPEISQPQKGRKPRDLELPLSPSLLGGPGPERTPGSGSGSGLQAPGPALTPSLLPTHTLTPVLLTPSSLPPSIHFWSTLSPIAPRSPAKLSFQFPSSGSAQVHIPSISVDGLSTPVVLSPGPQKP
# Method in brief: as §1
# [3] = target: T3, GABPA (Homo sapiens, UniProt Q06546 1-454); conditions: protein: recombinant; tags: N-terminal GST; dsDNA, one strand shown
# T3 sequence: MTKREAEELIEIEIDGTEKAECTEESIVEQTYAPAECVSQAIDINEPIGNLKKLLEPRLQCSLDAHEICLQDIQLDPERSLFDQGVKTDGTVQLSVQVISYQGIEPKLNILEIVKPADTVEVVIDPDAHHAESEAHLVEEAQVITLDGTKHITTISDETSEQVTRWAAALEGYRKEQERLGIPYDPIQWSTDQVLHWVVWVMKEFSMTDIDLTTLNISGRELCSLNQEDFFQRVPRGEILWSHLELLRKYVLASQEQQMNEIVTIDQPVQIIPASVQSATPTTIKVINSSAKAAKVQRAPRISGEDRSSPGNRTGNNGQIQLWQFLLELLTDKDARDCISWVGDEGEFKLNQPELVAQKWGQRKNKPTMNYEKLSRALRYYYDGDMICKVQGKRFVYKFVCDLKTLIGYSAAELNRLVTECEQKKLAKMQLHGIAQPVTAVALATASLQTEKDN
# Method in brief: as §1
# [4] = target: T4, ERG (Homo sapiens, UniProt P11308 1-479); conditions: protein: recombinant; tags: N-terminal GST; dsDNA, one strand shown
# T4 sequence: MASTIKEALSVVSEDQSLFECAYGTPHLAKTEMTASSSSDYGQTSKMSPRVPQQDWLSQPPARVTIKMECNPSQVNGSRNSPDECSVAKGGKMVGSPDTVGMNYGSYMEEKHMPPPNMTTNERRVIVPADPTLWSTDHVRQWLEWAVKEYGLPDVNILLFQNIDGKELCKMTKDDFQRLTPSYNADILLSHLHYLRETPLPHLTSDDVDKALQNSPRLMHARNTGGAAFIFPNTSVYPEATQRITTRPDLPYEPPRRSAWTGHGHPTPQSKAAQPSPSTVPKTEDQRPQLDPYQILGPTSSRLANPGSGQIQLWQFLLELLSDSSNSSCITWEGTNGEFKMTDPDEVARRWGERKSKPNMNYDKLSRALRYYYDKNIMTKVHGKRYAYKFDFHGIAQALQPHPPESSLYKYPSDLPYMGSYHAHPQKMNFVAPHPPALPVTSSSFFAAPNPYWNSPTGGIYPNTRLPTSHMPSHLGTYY
# Method in brief: as §1
# [5] = target: ELF1 (Homo sapiens, UniProt P32519 1-619); conditions: protein: recombinant; tags: N-terminal GST; dsDNA, one strand shown
# Method in brief: as §1
# [6] = target: T5, EHF (Homo sapiens, UniProt Q9NZC4 1-300); conditions: protein: recombinant; tags: N-terminal GST; dsDNA, one strand shown
# T5 sequence: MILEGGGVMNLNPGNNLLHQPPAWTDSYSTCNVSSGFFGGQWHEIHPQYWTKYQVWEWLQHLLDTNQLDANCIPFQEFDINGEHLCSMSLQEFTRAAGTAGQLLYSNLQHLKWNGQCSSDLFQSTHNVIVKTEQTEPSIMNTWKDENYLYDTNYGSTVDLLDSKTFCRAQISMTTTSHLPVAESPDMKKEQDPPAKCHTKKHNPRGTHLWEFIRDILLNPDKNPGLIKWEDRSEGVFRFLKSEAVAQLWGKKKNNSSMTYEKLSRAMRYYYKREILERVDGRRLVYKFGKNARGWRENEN
# Method in brief: as §1
# [7] = target: SPI1 (Homo sapiens, UniProt P17947 1-270); conditions: protein: recombinant; tags: N-terminal GST; dsDNA, one strand shown
# Method in brief: as §1
# [8] = target: SPIB (Homo sapiens, UniProt Q01892 1-262); conditions: protein: recombinant; tags: N-terminal GST; dsDNA, one strand shown
# Method in brief: as §1
# [9] = target: T6, ELK3 (Homo sapiens, UniProt P41970 1-407); conditions: protein: recombinant; tags: N-terminal GST; dsDNA, one strand shown
# T6 sequence: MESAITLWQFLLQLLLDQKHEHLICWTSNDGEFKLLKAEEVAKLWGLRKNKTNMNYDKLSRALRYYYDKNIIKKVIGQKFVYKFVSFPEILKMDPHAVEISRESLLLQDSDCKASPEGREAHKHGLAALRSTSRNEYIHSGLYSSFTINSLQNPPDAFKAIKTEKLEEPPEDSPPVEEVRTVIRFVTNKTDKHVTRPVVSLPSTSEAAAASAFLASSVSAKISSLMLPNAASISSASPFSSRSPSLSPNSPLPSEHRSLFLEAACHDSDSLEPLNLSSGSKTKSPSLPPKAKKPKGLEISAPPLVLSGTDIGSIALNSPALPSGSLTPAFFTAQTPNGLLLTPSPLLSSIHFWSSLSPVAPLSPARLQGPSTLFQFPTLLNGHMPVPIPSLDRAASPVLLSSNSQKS
# Method in brief: as §1
# [10] = target: T7, FEV (Homo sapiens, UniProt Q99581 1-238); conditions: protein: recombinant; tags: N-terminal GST; dsDNA, one strand shown
# T7 sequence: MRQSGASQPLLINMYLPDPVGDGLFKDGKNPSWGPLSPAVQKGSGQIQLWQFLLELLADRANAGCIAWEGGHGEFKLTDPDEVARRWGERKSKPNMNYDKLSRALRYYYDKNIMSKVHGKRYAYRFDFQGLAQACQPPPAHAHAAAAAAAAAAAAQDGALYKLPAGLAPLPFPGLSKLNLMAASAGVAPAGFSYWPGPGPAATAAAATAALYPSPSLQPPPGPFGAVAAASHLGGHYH
# Method in brief: as §1
# [11] = target: ETV5 (Homo sapiens, UniProt P41161 1-510); conditions: protein: recombinant; tags: N-terminal GST; dsDNA, one strand shown
# Method in brief: as §1
# [12] = target: HSF1 (Homo sapiens, UniProt Q00613 1-529); conditions: protein: recombinant; tags: N-terminal GST; chain copies: 3; dsDNA, one strand shown
# Method in brief: as §1
# [13] = target: T8, SPIC (Homo sapiens, UniProt Q8N5J4 1-248); conditions: protein: recombinant; tags: N-terminal GST; dsDNA, one strand shown
# T8 sequence: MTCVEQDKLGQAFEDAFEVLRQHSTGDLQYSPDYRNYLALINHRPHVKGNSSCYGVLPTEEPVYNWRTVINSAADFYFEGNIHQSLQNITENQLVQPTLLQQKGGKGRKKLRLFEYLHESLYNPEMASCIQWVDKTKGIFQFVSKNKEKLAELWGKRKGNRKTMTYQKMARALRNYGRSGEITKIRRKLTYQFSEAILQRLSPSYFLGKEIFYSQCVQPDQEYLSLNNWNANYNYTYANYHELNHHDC
# Method in brief: as §1
# [14] = target: ELF4 (Homo sapiens, UniProt Q99607 1-663); conditions: protein: recombinant; tags: N-terminal GST; dsDNA, one strand shown
# Method in brief: as §1
# [15] = target: T9, ELK4 (Homo sapiens, UniProt P28324-2 1-405); conditions: protein: recombinant; tags: N-terminal GST; dsDNA, one strand shown
# T9 sequence: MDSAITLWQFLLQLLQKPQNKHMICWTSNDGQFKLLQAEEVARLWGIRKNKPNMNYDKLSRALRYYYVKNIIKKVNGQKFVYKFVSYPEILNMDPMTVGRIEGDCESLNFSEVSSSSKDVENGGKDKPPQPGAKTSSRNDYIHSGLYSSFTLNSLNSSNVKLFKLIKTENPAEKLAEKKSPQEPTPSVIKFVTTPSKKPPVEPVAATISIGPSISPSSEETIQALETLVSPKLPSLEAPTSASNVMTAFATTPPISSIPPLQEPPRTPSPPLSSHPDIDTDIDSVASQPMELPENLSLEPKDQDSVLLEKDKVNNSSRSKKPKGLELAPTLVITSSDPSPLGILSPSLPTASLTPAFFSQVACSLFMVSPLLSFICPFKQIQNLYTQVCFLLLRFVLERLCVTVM
# Method in brief: as §1
# [16] = target: T10, ETV2 (Homo sapiens, UniProt O00321 1-342); conditions: protein: recombinant; tags: N-terminal GST; dsDNA, one strand shown
# T10 sequence: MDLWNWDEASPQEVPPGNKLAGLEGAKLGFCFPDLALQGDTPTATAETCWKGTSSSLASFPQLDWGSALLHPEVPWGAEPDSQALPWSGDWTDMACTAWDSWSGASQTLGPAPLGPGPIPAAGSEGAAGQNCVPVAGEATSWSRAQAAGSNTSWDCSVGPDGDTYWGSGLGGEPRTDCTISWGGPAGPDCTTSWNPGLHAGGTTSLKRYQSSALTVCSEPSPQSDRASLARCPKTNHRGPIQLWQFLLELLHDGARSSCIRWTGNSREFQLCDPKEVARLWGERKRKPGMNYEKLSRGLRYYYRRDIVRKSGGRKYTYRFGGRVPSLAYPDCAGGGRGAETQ
# Method in brief: as §1
# [17] = target: T11, ELF3 (Homo sapiens, UniProt P78545 1-371); conditions: protein: recombinant; tags: N-terminal GST; dsDNA, one strand shown
# T11 sequence: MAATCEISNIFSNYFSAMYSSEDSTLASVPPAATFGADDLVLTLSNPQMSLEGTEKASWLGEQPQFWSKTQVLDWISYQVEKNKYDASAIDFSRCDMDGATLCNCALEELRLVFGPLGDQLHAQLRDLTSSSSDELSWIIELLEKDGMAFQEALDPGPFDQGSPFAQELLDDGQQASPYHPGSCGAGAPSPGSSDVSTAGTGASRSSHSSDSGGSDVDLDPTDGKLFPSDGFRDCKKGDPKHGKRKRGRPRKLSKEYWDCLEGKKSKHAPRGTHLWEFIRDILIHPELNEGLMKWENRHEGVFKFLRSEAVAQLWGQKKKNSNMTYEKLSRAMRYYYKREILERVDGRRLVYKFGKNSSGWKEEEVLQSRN
# Method in brief: as §1
# [18] = target: CRX (Homo sapiens, UniProt O43186 1-299); conditions: protein: recombinant; tags: N-terminal GST; dsDNA, one strand shown
# Method in brief: as §1
# [19] = target: ETV1 (Homo sapiens, UniProt P50549 1-477); conditions: protein: recombinant; tags: N-terminal GST; dsDNA, one strand shown
# Method in brief: as §1
# Chain of HSF1 (Q00613 whole entry): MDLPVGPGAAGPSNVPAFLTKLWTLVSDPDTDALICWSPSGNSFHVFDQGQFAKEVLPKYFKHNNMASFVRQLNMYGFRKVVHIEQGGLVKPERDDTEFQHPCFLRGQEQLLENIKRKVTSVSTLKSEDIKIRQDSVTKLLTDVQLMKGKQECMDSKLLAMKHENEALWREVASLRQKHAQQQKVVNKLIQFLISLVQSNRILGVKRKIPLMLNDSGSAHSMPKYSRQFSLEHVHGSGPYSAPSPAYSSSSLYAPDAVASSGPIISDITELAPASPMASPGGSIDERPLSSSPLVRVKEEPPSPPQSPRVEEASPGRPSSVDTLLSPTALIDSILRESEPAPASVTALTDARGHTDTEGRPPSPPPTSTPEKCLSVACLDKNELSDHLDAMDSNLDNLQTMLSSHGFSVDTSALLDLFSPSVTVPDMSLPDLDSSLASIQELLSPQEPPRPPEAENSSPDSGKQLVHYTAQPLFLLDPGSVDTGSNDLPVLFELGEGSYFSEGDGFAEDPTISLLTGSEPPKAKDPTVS
# Chain of ETV1 (P50549 whole entry): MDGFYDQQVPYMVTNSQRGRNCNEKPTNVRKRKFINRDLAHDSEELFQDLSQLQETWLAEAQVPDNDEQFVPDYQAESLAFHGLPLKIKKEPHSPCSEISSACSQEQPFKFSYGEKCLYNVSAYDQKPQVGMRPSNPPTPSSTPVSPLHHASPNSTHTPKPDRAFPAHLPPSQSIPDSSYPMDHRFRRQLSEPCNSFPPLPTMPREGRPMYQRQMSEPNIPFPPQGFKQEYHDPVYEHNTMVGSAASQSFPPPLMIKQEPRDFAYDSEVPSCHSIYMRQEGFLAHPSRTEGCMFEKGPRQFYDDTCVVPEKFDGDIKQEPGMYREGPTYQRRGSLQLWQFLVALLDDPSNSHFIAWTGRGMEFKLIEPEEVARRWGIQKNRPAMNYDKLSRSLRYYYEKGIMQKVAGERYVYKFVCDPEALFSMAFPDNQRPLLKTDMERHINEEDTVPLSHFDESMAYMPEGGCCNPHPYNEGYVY
# Chain of ETV5 (P41161 whole entry): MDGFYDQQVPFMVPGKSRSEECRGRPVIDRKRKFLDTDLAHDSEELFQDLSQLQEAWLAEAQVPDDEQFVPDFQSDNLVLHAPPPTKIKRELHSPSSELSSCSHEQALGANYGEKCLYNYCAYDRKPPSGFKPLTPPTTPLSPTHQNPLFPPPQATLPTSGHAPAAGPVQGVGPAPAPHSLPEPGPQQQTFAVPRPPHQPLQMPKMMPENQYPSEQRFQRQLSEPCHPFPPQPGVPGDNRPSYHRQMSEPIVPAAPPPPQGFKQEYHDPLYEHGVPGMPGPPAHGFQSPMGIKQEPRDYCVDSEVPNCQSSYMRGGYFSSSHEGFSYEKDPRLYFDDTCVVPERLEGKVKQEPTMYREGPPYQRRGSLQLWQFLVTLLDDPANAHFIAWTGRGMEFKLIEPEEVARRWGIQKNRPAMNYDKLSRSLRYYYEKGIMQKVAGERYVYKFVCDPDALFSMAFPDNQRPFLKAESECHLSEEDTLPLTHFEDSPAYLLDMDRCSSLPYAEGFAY
# Chain of SPIB (Q01892 whole entry): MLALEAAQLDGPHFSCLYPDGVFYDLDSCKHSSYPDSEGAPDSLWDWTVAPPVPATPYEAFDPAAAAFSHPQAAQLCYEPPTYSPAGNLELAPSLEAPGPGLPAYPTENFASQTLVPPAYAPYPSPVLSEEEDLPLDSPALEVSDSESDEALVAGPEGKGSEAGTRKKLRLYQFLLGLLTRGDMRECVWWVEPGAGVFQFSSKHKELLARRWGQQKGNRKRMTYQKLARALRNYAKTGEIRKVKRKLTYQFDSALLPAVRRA
# Chain of CRX (O43186 whole entry): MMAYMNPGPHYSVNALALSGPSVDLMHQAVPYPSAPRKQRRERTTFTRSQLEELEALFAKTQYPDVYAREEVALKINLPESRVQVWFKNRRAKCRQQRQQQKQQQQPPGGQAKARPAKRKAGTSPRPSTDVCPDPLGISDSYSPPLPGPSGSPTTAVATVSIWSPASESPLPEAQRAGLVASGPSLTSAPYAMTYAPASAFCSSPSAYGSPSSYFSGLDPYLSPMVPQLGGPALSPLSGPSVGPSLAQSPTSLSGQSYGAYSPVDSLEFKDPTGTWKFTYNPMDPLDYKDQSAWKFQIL
# Chain of ELF4 (Q99607 whole entry): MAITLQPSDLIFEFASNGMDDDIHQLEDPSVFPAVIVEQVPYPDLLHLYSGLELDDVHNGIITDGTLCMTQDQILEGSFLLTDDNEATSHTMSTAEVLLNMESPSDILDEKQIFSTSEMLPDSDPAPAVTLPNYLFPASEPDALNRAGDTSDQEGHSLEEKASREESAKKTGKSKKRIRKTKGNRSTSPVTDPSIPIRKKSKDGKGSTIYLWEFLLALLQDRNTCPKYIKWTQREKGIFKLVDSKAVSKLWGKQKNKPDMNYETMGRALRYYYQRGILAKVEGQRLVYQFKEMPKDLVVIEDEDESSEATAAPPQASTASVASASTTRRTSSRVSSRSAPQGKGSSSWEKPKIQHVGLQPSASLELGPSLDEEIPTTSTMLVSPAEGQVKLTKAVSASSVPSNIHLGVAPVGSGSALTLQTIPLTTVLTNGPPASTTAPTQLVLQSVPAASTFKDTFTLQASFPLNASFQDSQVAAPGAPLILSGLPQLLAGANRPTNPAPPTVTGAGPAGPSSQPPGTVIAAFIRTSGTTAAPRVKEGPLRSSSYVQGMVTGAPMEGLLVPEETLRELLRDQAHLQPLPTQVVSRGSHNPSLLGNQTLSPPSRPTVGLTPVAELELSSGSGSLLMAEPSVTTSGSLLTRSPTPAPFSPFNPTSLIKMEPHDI
# Chain of ELF1 (P32519 whole entry): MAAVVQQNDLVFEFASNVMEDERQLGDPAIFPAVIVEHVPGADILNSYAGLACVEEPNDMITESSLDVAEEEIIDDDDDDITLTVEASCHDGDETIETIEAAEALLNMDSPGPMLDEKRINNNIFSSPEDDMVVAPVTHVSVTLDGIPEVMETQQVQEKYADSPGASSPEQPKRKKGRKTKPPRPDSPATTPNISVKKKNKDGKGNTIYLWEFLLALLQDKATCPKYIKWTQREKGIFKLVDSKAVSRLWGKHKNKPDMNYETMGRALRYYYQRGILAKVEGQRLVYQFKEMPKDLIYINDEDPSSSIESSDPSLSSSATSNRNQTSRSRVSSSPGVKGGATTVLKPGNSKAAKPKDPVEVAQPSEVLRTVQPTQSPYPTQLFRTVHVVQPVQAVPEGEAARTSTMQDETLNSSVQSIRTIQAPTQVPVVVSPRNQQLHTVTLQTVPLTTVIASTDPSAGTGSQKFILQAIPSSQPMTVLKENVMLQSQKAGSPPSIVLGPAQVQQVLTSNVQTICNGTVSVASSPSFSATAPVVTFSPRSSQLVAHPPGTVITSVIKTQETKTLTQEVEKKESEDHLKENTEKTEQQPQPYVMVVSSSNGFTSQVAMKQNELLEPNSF
sequence,measurement,setting,value
ATAATC,binding signal,[1],"1.17 fold enrichment (6-mer frequency, TF over GST control)"
same,binding signal,[2],"1.16 fold enrichment (6-mer frequency, TF over GST control)"
same,binding signal,[3],"1.14 fold enrichment (6-mer frequency, TF over GST control)"
same,binding signal,[4],"1.13 fold enrichment (6-mer frequency, TF over GST control)"
same,binding signal,[5],"1.07 fold enrichment (6-mer frequency, TF over GST control)"
same,binding signal,[6],"1.14 fold enrichment (6-mer frequency, TF over GST control)"
same,binding signal,[7],"1.1 fold enrichment (6-mer frequency, TF over GST control)"
same,binding signal,[8],"1.08 fold enrichment (6-mer frequency, TF over GST control)"
same,binding signal,[9],"1.17 fold enrichment (6-mer frequency, TF over GST control)"
same,binding signal,[10],"1.1 fold enrichment (6-mer frequency, TF over GST control)"
same,binding signal,[11],"1.17 fold enrichment (6-mer frequency, TF over GST control)"
same,binding signal,[12],"2.86 fold enrichment (6-mer frequency, TF over GST control)"
same,binding signal,[13],"1.16 fold enrichment (6-mer frequency, TF over GST control)"
same,binding signal,[14],"1.13 fold enrichment (6-mer frequency, TF over GST control)"
same,binding signal,[15],"1.13 fold enrichment (6-mer frequency, TF over GST control)"
same,binding signal,[16],"1.21 fold enrichment (6-mer frequency, TF over GST control)"
same,binding signal,[17],"1.15 fold enrichment (6-mer frequency, TF over GST control)"
same,binding signal,[18],"4.71 fold enrichment (6-mer frequency, TF over GST control)"
same,binding signal,[19],"1.12 fold enrichment (6-mer frequency, TF over GST control)"
